An excerpt weighted towards active compounds, which were near 10% of everything screened.
HP1b chromo inh – HTS for Inhibitors of HP1-beta Chromodomain Interactions with Methylated Histone Tails. Chromobox protein homolog 1 (Homo sapiens), P83916. AlphaScreen HP1-beta / biotin-H3K9me3 peptide binding. Potency, µM (top dose mostly 114 µM), for inactives: at the highest dose activity change, negative = inhibition, most hits filed as inhibitors. actives 0.56% (n = 390,000); note: potency is the fitted concentration of half-maximal effect; nearly all actives have a fitted effect of over 70% in size
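Compound inhibition of the preformed complex between 50 nM HP1-beta and 50 nM biotinylated H3K9me3 peptide was read by AlphaScreen. Buffer was PBS pH 7.4 with 0.01% Tween-20. Incubations ran 30 min at room temperature, with 10 ug/mL donor/acceptor beads.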
G9a block – qHTS Assay for Inhibitors of Histone Lysine Methyltransferase G9a | G9a H3K9 monomethylation, AlphaScreen, 2 h | AID 504332, 2011 | actives 8.8% (n = 350,000) | Potency, µM (highest dose often 102 µM), without a hit: top-dose activity, negative = inhibition, most hits filed as inhibitors; note: potency is the fitted concentration of half-maximal effect; % is set by controls: 0 for no effect and ±100 for the full control effect; nearly all actives have a fitted effect of over 75% in size
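Readings reflect AlphaScreen signal from monomethyl-H3K9 antibody detection. HMT at 20 nM; substrate b-H3K9 500 nM; cofactor SAM 20 uM; 2 h RT reaction; compounds tested as titrations in qHTS with 15 min preincubation.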
CtBP-E1A blk – qHTS Assay for Inhibitors of the CtBP/E1A Interaction | AlphaScreen GST-E1A/His-CtBP binding, 1536-well; hits give low values | activity change, % (test concentration not listed) | actives 0.49% (n = 340,000) | AID 651724, 2012; in the data active = activity change below about -65%; inconclusive = mostly about -30% to -63%; note: % is set by controls: 0 for no effect and ±100 for the full control effect
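AlphaScreen with 125 nM GST-E1A and 125 nM His-CtBP (5X stocks) in Tris pH 8.0, 300 mM NaCl, BSA, Tween 20, TCEP. Compounds preincubated 2 h at 37 deg C, then glutathione donor/nickel acceptor beads added for 1 h at 37 deg C in dark.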
Six1-Eya2 inh – qHTS Assay for Inhibitors of the Six1/Eya2 Interaction. Homeobox protein SIX1 (Homo sapiens) + Protein phosphatase EYA2 (Homo sapiens), …. AlphaScreen GST-Six1/His-Eya2 binding, biochemical; hits give low values. activity change, % (test concentration not listed). actives 0.56% (n = 360,000). AID 651725, 2012; in the data active = activity change below about -65%; inconclusive = mostly about -30% to -63%; note: % is set by controls: 0 for no effect and ±100 for the full control effect
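Compounds are tested against tagged Six1 and Eya2 proteins bridged by glutathione donor and nickel acceptor beads; after a one-hour incubation at 37 °C without light, AlphaScreen emission is recorded.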
BAZ2B block – qHTS Assay for Inhibitors of BAZ2B; AlphaScreen BAZ2B-H3K14Ac peptide displacement; actives 4.4% (n = 360,000); Potency, µM (doses to about 114 µM), for inactives: at the highest dose activity change, negative = inhibition, most hits filed as inhibitors; Bromodomain adjacent to zinc finger domain protein 2B (Homo sapiens), Q9UIF8; AID 504333, 2011; note: potency is the fitted concentration of half-maximal effect; % is set by controls: 0 for no effect and ±100 for the full control effect; nearly all actives have a fitted effect of over 60% in size
Target sequence (Q9UIF8 whole entry, looked up, the tested form may be a part): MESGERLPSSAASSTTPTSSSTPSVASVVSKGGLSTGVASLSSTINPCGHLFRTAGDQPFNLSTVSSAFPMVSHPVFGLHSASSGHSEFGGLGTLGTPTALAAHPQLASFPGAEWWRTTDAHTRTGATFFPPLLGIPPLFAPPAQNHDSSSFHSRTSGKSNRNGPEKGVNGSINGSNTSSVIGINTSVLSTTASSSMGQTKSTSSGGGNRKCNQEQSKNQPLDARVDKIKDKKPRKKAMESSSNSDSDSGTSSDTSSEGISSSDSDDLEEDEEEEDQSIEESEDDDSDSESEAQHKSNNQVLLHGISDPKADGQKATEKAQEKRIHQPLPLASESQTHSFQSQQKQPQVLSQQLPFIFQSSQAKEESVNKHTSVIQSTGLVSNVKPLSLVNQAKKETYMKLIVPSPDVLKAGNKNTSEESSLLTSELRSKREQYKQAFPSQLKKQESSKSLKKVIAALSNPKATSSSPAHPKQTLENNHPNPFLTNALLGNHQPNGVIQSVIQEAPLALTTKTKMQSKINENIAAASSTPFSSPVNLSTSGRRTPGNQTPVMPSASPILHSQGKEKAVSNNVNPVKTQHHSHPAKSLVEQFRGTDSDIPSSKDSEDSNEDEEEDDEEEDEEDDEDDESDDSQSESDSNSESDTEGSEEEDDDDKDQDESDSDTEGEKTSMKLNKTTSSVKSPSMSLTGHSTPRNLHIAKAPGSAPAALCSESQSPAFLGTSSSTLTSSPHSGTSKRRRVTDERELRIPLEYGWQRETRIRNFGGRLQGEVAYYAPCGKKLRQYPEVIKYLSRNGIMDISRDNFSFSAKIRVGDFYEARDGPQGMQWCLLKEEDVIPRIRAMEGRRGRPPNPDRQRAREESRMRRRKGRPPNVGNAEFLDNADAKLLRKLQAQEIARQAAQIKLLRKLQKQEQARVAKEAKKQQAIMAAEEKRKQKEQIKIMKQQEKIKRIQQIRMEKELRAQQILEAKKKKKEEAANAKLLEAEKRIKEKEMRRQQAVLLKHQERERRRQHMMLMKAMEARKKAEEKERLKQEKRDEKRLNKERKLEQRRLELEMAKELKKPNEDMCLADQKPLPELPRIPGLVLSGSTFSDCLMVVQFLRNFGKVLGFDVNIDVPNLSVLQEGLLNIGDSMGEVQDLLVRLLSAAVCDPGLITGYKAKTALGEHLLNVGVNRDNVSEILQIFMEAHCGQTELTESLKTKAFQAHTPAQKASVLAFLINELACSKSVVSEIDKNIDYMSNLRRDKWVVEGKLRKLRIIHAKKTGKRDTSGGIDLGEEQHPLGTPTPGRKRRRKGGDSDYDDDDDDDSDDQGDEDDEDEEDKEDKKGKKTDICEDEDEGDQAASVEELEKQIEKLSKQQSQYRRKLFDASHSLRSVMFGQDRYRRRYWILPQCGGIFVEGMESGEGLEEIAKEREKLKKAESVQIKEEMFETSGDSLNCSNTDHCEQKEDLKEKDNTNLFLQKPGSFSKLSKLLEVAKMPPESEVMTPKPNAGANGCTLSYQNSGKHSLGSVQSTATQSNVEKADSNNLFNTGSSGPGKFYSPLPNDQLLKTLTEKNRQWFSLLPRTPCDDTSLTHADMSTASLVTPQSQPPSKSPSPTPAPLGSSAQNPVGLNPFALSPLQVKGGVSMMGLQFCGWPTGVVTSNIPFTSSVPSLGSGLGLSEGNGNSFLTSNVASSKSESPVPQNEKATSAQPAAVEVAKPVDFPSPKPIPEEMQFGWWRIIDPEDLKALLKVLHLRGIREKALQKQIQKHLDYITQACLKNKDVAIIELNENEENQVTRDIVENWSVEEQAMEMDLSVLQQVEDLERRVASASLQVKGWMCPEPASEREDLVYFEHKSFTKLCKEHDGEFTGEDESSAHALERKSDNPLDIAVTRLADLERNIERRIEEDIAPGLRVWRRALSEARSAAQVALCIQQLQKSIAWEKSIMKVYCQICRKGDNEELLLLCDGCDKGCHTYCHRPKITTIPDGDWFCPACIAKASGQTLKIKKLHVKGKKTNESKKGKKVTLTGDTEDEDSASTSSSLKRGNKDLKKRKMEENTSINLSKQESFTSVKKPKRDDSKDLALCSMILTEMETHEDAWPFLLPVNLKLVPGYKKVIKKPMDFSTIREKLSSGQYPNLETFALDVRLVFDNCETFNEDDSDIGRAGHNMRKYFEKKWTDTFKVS
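Multi-concentration screen (max 110 uM) measuring displacement of acetylated histone H3 peptide from BAZ2B by AlphaScreen, using 50 nM protein, 50 nM peptide and 10 ug/mL streptavidin donor plus Ni-chelate acceptor beads.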
JMJD2A Tudor – qHTS Assay for Inhibitors of JMJD2A-Tudor Domain | AID 504339, 2011 | Lysine-specific demethylase 4A (Homo sapiens), O75164 | actives 4.4% (n = 390,000) | AlphaScreen JMJD2A-Tudor / H3K4me3 peptide binding | Potency, µM (doses to about 114 µM), for the others: top-dose activity change, negative = inhibition, most hits filed as inhibitors; note: potency is the fitted concentration of half-maximal effect; % is set by controls: 0 for no effect and ±100 for the full control effect; nearly all actives have a fitted effect of over 50% in size
Active calls of the source: *; u = inconclusive; x = no result shown; [ ] = another dose, or the depositor's remark. Unless noted, calls come from the whole dose curve; as a rule, active = well fitted inhibition curve with a large enough effect; inconclusive = small, poorly fitted or top-dose-only effect; inactive = no such curve, though single readings can be large or run the other way.

SMILES	HP1b chromo inh	G9a block	CtBP-E1A blk	Six1-Eya2 inh	BAZ2B block	JMJD2A Tudor
c1ccc(-c2ccc(OCCOCCn3cncn3)cc2)cc1	u	u	6	4	50µM*	32µM*
CN(C)c1ccc(NC(=O)CSc2nc(C3CC3)nc3ccccc23)cc1	-5%	4.5µM*	2	0	-11%	u
CCCSCCCNC(=O)C1CCN(c2nn3cc(-c4ccc(F)cc4)nc3s2)CC1	19%	-1%[59 µM]	x	x	u	u
CCOc1ccc2c(c1)/C(=N/N1C(=O)c3ccccc3C1=O)C(=O)N2	4%	-5%[59 µM]	-14	0	-6%	-11%
Cn1c(=O)c2c(SCC(=O)NCc3ccc(F)cc3)nc(-c3ccccc3Cl)nc2n(C)c1=O	13%[57 µM]	6%[59 µM]	x	x	4%	-12%
Cc1ccc(Nc2c(-c3ccccn3)nc3cccc(C)n23)cc1	u	20%[59 µM]	-98*	-88*	16µM*	-35%[11.4 µM]
COc1ccc(NC(=O)CC2C(=O)N(c3cccc(C)c3)C(=O)N2Cc2cccnc2)cc1 (configuration not stated)	40%	3%[59 µM]	x	x	-9%	6%
CCn1c(CNC(=O)Cc2ccc(OC)cc2)n[nH]c1=S	48%	u	6	8	-22%	u
COc1ccc(OCc2nc3ccc(S(=O)(=O)Nc4ccccc4Cl)cc3[nH]2)cc1	0%	-11%[59 µM]	-4	u	-19%	40µM*
COc1ccc(C2(CNC(=O)C(=O)Nc3ccccc3C)CCCC2)cc1OC	31%	1%[59 µM]	x	x	-4%	-2%
CCCC(=O)N1c2nc(C(C)C)nn2C2(CCCCC2)[C@@H]2CCCC[C@@H]21	34%	3%[59 µM]	x	x	6%	0%
C[C@H](NC(=O)c1nc[nH]c1C(=O)NCCCCCN)C(=O)OC(C)(C)C	13%	23%[2.33 µM]	x	-1	50µM*	56µM*
Cc1cc(C)c(NC(=O)CCS(=O)(=O)c2cc3c(cc2Cl)NC(=O)CO3)c(C)c1	35%	7%[59 µM]	x	x	3%	-2%
O=C(COc1coc(CN2CCc3ccccc32)cc1=O)N1CCCCC1	9%	71µM*	-8	4	-5%	-22%
CC(C)Cc1nnc(NC(=O)CCC(=O)Nc2ccccc2)s1	55%	31%	5	0	4%	-2%
Oc1c(/C=N/c2ccccn2)sc2ccccc12	-21%	8.9µM*	-2	3	40µM*	u
CCOC(=O)c1sc(NC(=O)c2ccc(S(=O)(=O)N3CCOCC3)cc2)nc1-c1ccccc1	32%	45µM*	x	1	10%	-25%
CC(=O)Nc1ccc(C(=O)NNC(=O)Cc2ccccc2)cc1	-18%	x	5	3	-4%	-18%
CS(=O)(=O)N(Cc1cccc(CN(C(C(=O)O)c2ccccc2)S(C)(=O)=O)c1)C(C(=O)O)c1ccccc1 (configuration not stated)	36%	32µM*	3	1	u	-31%
CCc1ccc(CNc2ccc3c(c2)ncn3CC)cc1	u	11µM*	-21	-16	u	45µM*
CCOc1ccc(CCNC(=O)c2nn(C)c3c2CSc2ccc(C)cc2-3)cc1OCC	-12%	u	x	x	-26%	u
CC(C)CCNc1nc(Nc2ccccc2)c2cnn(C)c2n1	4%	-2%[59 µM]	x	x	-22%	u
CC(C)OCCCNc1ncnc2sc3c(c12)CCCC3	47%	12%[59 µM]	x	x	2%	11%
CN(CCCNC(=O)C1CCC(=O)N1Cc1ccc(F)cc1)c1ccccc1 (configuration not stated)	14%	79µM*	3	-4	-5%	-24%
CCCCN1C(=O)C(NC(C)=O)c2cc(Br)ccc21 (configuration not stated)	37%	2.5µM*	0	4	-8%	-2%[57.1 µM]
SMILES	HP1b chromo inh	G9a block	CtBP-E1A blk	Six1-Eya2 inh	BAZ2B block	JMJD2A Tudor
COC(=O)c1ccc(Cl)cc1NC(=O)Nc1nnc(N2CCCC2)s1	21%	-2%[59 µM]	x	x	-2%	-12%
Cc1ccc(NC(=O)c2ccccc2)cc1C	23%	-13%[2.33 µM]	9	2	8%	-9%
O=C(O)[C@@H](c1ccccc1)N1Cc2ccccc2C1=O	-11%	40µM*	-12	4	20µM*	25µM*
Fc1ccc(C2=CC(c3ccc(F)cc3)n3c(nc4ccccc43)N2)cc1 (configuration not stated)	118%	18µM*	x	x	3%	13%
CCCc1ccc(OCC(=O)Nc2scc(-c3cccs3)c2C(=O)OC)cc1	1%	u	x	x	7%	-3%
CCCCn1c(=N)n(CC(=O)c2ccc([N+](=O)[O-])cc2)c2ccccc21	x	40µM*	x	x	-32%	x
COc1ccc(Cl)cc1NC(=O)CN(c1cccc(C)c1C)S(=O)(=O)c1ccccc1	20%	-52%[59 µM]	x	x	-4%	-10%
COC(=O)c1cccc(S(=O)(=O)N2CCOCC2)c1	40%	-8%[12.7 µM]	6	0	10%	-5%
CCCNC(=O)N1CCN(S(C)(=O)=O)CC1	37%	40µM*	x	13	-11%	-7%[11.4 µM]
Cc1nnc(N/N=C/c2ccccc2C(F)(F)F)n1N	29%	45µM*	x	-3	-16%	-9%
O=C(Nc1ccc(F)cc1)C1=CC(=O)N2CCN=C2S1	x	1µM*	x	x	u	x
Cc1ccc2cccc(NC(=O)COc3ccccc3[N+](=O)[O-])c2n1	36%	u	x	x	3%	-14%
Cc1ccc(NC(=O)CSc2nnc(C)n3c2cc2sccc23)c(C)c1	-6%	u	x	x	u	-18%
CCNc1ncc2nc(-c3cccs3)c(=O)n(CCC#N)c2n1	x	-14%[0.501 µM]	x	x	x	x
COC(=O)[C@@]12CCCCN1[C@H](c1ccc(-c3ccc(F)cc3)cc1)[C@H]1C(=O)N(C)C(=O)[C@H]12	27%	x	x	-8	x	-13%
Cc1nc(-c2ccc(Cl)cc2)sc1CCNC(=O)C(=O)Nc1ccccc1C#N	21%[57 µM]	1%[59 µM]	x	x	1%	6%
Cc1[nH]n(S(=O)(=O)Cc2ccccc2)c(=O)c1N=Nc1ccccc1Cl	-19%	50µM*	-15	-16	x	u
c1ccc(-c2onc(-c3ccco3)c2-c2ccc3[nH]ccc3c2)cc1	-4%	40µM*	-6	-4	u	u
Cc1cccn2c(=O)cc(CSc3nnc(NC(=O)c4ccc(F)cc4)s3)nc12	22%[57 µM]	0%[59 µM]	x	x	7%	12%

Screening data from PubChem.
